This is an account of results in PubChem BioAssay (NCI).

Among the test systems are DU-145 prostate; K-562 leukemia; MALME-3M melanoma; MDA-MB-231 breast; RXF 393 renal; SF-268 CNS; SF-295 CNS; SF-539 CNS; UACC-257 melanoma; M14 melanoma; HCT-15 colon; HT29 colon; SNB-75 CNS; SNB-19 CNS; U251 CNS; SK-MEL-5 melanoma; UACC-62 melanoma; LOX IMVI melanoma; SK-MEL-28 melanoma; PC-3 prostate.
Holding throughout (experiment): NCI-60 one-dose screen, 48 h (100 = growth as untreated, 0 = no growth, -100 = all killed)
What all share (details): 10 µM unless noted

About 83,000 compounds went through this panel and 20% of them were active in at least one assay; those are over-represented in the sample as a whole.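 Single-concentration screen, 48 h exposure, 96-well plates. Endpoint: percent growth. Below 10 = active.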 Unmarked numbers belong to inactive results. Active and inactive are the calls of the source.

On to `COC(OC)C1(c2ccccc2)NC(=O)NC1=O` (centres undefined), for which the growth in the test with DU-145 prostate is 120%; with K-562 leukemia, 112%; in the test with MALME-3M melanoma it was 112%; in the test with MDA-MB-231 breast it was 112%; in the test on RXF 393 renal it was 116%; in the test on SF-268 CNS it was 119%. In addition, the growth in the test with SF-295 CNS is 121%; in the test with SF-539 CNS, 114%; with UACC-257 melanoma it was 104%; in the test with M14 melanoma, 108%; with HCT-15 colon, 110%; in the test on HT29 colon, 106%. Besides, the growth is 94% in the test with SNB-75 CNS; 106% in the test on SNB-19 CNS; 107% in the test with U251 CNS; 115% in the test with SK-MEL-5 melanoma; 106% in the test on UACC-62 melanoma; 109% with LOX IMVI melanoma. Besides, the growth in the test with SK-MEL-28 melanoma is 106%.

`O=C(Nc1ccc(-n2ccc3c(NC(=O)c4ccccc4)nccc32)cc1)Nc1ccc(Cl)c(Cl)c1`: the growth was -32.6% (active) in the test with DU-145 prostate; -27.3% (active) in the test with K-562 leukemia; -46.9% (active) with MALME-3M melanoma; -65.2% (active) in the test with MDA-MB-231 breast; -93.9% (active) with RXF 393 renal; 1.8% (active) in the test with SF-268 CNS. Further, the growth is -67% (active) in the test on SF-295 CNS; -58.6% (active) in the test on SF-539 CNS; -69% (active) in the test with UACC-257 melanoma; -69.8% (active) with M14 melanoma; -50.8% (active) in the test on HCT-15 colon; -42.8% (active) with HT29 colon. Besides, the growth was -7.26% (active) in the test with SNB-75 CNS; -40.2% (active) in the test with SNB-19 CNS; -79.6% (active) in the test on U251 CNS; 23.9% in the test with PC-3 prostate; -46.4% (active) in the test with UACC-62 melanoma; -72.4% (active) in the test on LOX IMVI melanoma. Further, in the test on SK-MEL-28 melanoma, the growth is 18.2%.

For the compound `C=C1c2c(Cl)ccc(O)c2C(O)=C2C(=O)[C@]3(O)C(O)=C(C(N)=O)C(=O)[C@@H](N(C)C)[C@@H]3[C@@H](O)[C@H]12`, the growth is 21.9% in the test with DU-145 prostate; 3.66% (active) in the test with K-562 leukemia; -15% (active) with MALME-3M melanoma; 11% in the test on MDA-MB-231 breast; 12.4% in the test with RXF 393 renal; 11.8% with SF-268 CNS. Moreover, the growth was -4.14% (active) in the test with SF-295 CNS; 5.14% (active) in the test with SF-539 CNS; -4.26% (active) in the test on UACC-257 melanoma; 9.22% (active) with M14 melanoma; 13.7% in the test with HCT-15 colon; 10.9% in the test with HT29 colon. In addition, the growth in the test with SNB-75 CNS is 0.44% (active); with SNB-19 CNS it was 20.9%; in the test on U251 CNS it was 4.36% (active); in the test with PC-3 prostate it was -8.47% (active); with UACC-62 melanoma, 7.11% (active); in the test on LOX IMVI melanoma it was 0.768% (active). Also, the growth in the test with SK-MEL-28 melanoma was 25.8%.

For `CCn1c(C)nc([N+](=O)[O-])c1Sc1nc(N)nc2nc[nH]c12`, the growth in the test on DU-145 prostate is 24.4%; in the test with K-562 leukemia, 17.3%; in the test on MALME-3M melanoma, 53.2%; in the test with MDA-MB-231 breast, 42.3%; in the test on RXF 393 renal it was 36%; in the test with SF-268 CNS, 31.3%. For the same compound, the growth was 23.8% in the test with SF-295 CNS; 26.7% with SF-539 CNS; 39.7% in the test with UACC-257 melanoma; 8.02% (active) in the test with M14 melanoma; 40.7% in the test with HCT-15 colon; 29.3% with HT29 colon. Moreover, the growth was 44.7% with SNB-75 CNS; 95.1% with SNB-19 CNS; 55.1% with U251 CNS; 59.2% in the test with SK-MEL-5 melanoma; 1.74% (active) in the test with UACC-62 melanoma; 7.51% (active) in the test with LOX IMVI melanoma. The growth in the test on SK-MEL-28 melanoma is 81.3%.

For `COc1cc2c(cc1OC)-c1c(oc3c4c(ccc3c1=O)OC(C)(C)C=C4)CO2`, the growth in the test on DU-145 prostate is 90.9%; with K-562 leukemia, 39.9%; with MALME-3M melanoma, 93.2%; with MDA-MB-231 breast it was 81.5%; with RXF 393 renal it was 96.9%; with SF-268 CNS it was 79.4%. Moreover, the growth with SF-295 CNS is 51.7%; in the test with SF-539 CNS, 83.5%; in the test on UACC-257 melanoma, 54.8%; in the test on M14 melanoma, 83.1%; in the test with HCT-15 colon it was 82.8%; in the test on HT29 colon, 89.5%. Moreover, the growth was 75.8% in the test with SNB-75 CNS; 75.5% in the test on SNB-19 CNS; 88.6% with U251 CNS; 23.8% in the test with SK-MEL-5 melanoma; 61.1% with UACC-62 melanoma; 63% in the test with LOX IMVI melanoma. Further, the growth in the test on SK-MEL-28 melanoma is 93.8%.

For the compound `COc1ccc(-c2nn(-c3ccc(NC(=O)c4ccc(Cl)c(C(F)(F)F)c4)cc3)cc2-c2ccncc2)cc1Cl`, the growth with DU-145 prostate was 45%; in the test with K-562 leukemia it was 0.122% (active); in the test on MALME-3M melanoma, 6.68% (active); in the test on MDA-MB-231 breast, -29.6% (active); in the test on RXF 393 renal, -76% (active); in the test with SF-268 CNS, 14.5%. Further, the growth is -30.3% (active) in the test with SF-295 CNS; 9.99% (active) in the test with SF-539 CNS; 51.2% in the test with UACC-257 melanoma; 13.3% in the test on M14 melanoma; -26% (active) in the test with HCT-15 colon; -39.5% (active) with HT29 colon. The growth was 31.1% with SNB-75 CNS; 42.7% in the test on SNB-19 CNS; 13.5% with U251 CNS; 23.2% with PC-3 prostate; -14.6% (active) in the test with UACC-62 melanoma; -63.9% (active) in the test with LOX IMVI melanoma. Also, in the test with SK-MEL-28 melanoma, the growth is 50.2%.

Turning to `CC(C)(C)C(=O)Nc1nc2c(s1)CCc1ccn(S(=O)(=O)c3ccccc3)c1-2`, the growth in the test on DU-145 prostate is 99.1%; in the test with K-562 leukemia, 69%; in the test on MALME-3M melanoma, 99.6%; in the test on MDA-MB-231 breast, 95.8%; in the test on RXF 393 renal it was 116%; with SF-268 CNS, 89.5%. Further, the growth in the test with SF-295 CNS is 91.7%; in the test on SF-539 CNS it was 99.4%; in the test on UACC-257 melanoma, 95%; in the test with M14 melanoma, 96.1%; in the test on HCT-15 colon it was 92.8%; in the test on HT29 colon, 79.5%. Besides, the growth in the test with SNB-75 CNS was 89.6%; with SNB-19 CNS, 116%; in the test on U251 CNS it was 94.1%; in the test with PC-3 prostate it was 81.1%; with SK-MEL-5 melanoma, 99.9%; with UACC-62 melanoma it was 77.2%. For the same compound, the values for the growth in the test on LOX IMVI melanoma and in the test with SK-MEL-28 melanoma were 84.5% and 101%, respectively.
